Reference: PubChem BioAssay (EPA / NIEHS)
Where “and” joins values, the source holds several entries; their conditions need not be identical. Identical values can stand only once. A structure can be active in one record and inactive in another. Calls of active or inactive are those of the source. How the source made its calls: active means hit-call score of the fitted dose curve at least 0.9, where 1 is the maximum; inactive means score below 0.9.

Experiment: ATG_TAL_CIS: Attagene CIS-FACTORIAL HepG2 Assay for human TAL Basal Promoter (AID 2282966);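 further: background control endpoint measuring basal TAL promoter reporter mRNA not a specific factor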
Conditions: HepG2 Attagene cis-factorial TAL promoter reporter; actives raise or lower the signal
Procedure, shortened: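 Background-control endpoint: basal TAL promoter reporter transcripts in transiently transfected HepG2, measured 24 h after dosing. Read-out by RT-PCR with fluorescent primer extension and capillary electrophoresis; gain or loss of signal fitted relative to DMSO.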

Row | SMILES | outcome | AC50
1 | CCCC(=O)O | inactive | 
2 | CCCCCCCC(=O)OC | inactive | 
3 | CCN(CC)CCOc1ccc(C(=C(Cl)c2ccccc2)c2ccccc2)cc1 | inactive | 13.1 µM (active)
4 | O=[Si]=O | inactive | 
5 | Cc1cn([C@H]2C=C[C@@H](CO)O2)c(=O)[nH]c1=O | inactive | 
6 | COc1ccc(OC(F)(F)F)cc1CN[C@H]1CCCN[C@H]1c1ccccc1 | inactive | 
7 | CCCCCCCCCCCCCCCCO | inactive | 
8 | CCCCCCC(CCCCCCCCCCC(=O)OCC(COC(C)=O)OC(C)=O)OC(C)=O (stereo not given) | inactive | 
9 | CC1=C(C)S(=O)(=O)CCS1(=O)=O | inactive | 
10 | OCC(CO)n1cnc(-c2ccc(F)cc2)c1-c1ccnc(Oc2ccccc2)n1 | inactive | 
11 | C/C=C/C=C/C(=O)O | inactive | 
12 | O=C(N[C@@H](c1ccccc1)[C@@H]1CCCCN1)c1cccc(C(F)(F)F)c1Cl | inactive | 
13 | COC(=O)CCCC(=O)OC | inactive | 
14 | Cc1c(C)c2c(c(C)c1O)CCC(C)(COc1ccc(CC3SC(=O)NC3=O)cc1)O2 (stereo not given) | inactive | 
15 | CSc1ccc(Oc2ccc(S(N)(=O)=O)cc2CN(C)C)cc1C | inactive | 
16 | CC(COCC(C)OC(=O)c1ccccc1)OC(=O)c1ccccc1 (stereo not given) | inactive | 
17 | CC(C)COC(=O)CCCCC(=O)OCC(C)C | inactive | 
18 | Cc1ccc(C(C)(C)C)c(O)c1 | inactive | 
19 | CC(=O)O[C@]1(C(C)=O)CC[C@H]2[C@@H]3C=C(Cl)C4=CC(=O)[C@@H]5C[C@@H]5[C@]4(C)[C@H]3CC[C@@]21C | inactive | 47.7 µM (active)
20 | Cc1cc(SC2=C(O)C[C@@](CCc3ccc(N)cc3)(C(C)C)OC2=O)c(C(C)(C)C)cc1CO | inactive | 
21 | CC(C)NCC(O)c1ccc(O)c(O)c1 (stereo not given) | inactive | 
22 | CCCCCCCCCC[N+](C)(C)[O-] | inactive | 
23 | CCc1nc(N)nc(N)c1-c1ccc(Cl)cc1 | inactive | 
24 | CS(=O)(=O)c1ccc([C@@H](C[C@H]2CCC(=O)C2)C(=O)Nc2cnccn2)cc1Cl | inactive | 
25 | O=C(NS(=O)(=O)/C=C/c1cccs1)c1ccc(F)cc1Br | inactive | 
26 | O=C(O)c1[nH]n(-c2ccc(S(=O)(=O)O)cc2)c(=O)c1N=Nc1ccc(S(=O)(=O)O)cc1 | inactive | 
27 | CC(C)c1cccc(C(C)C)c1 | inactive | 
28 | CN(C)C(=O)NC1(c2ccccc2)CCN(CC[C@@]2(c3ccc(F)c(F)c3)CN(C(=O)c3ccccc3)CCO2)CC1 | inactive | 
29 | CC1(C)C(=O)NC(=O)N1CO | inactive | 

Experiment: ATG_TGFb_CIS: Attagene CIS-FACTORIAL HepG2 Assay for human Transforming Growth Factor (TGF) (AID 2282967)
Conditions: HepG2 Attagene CIS TGFb reporter, mRNA transcription; actives raise or lower the signal
Procedure, shortened: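 Cells were dosed for 24 hours, after which total RNA was reverse-transcribed and reporter sequences amplified, labeled and sized by capillary electrophoresis. Activity was fitted in both directions against DMSO.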

Row | SMILES | outcome
30 | CCCC(=O)O | inactive
31 | CCCCCCCC(=O)OC | inactive
32 | O=[Si]=O | inactive
33 | Cc1cn([C@H]2C=C[C@@H](CO)O2)c(=O)[nH]c1=O | inactive
34 | COc1ccc(OC(F)(F)F)cc1CN[C@H]1CCCN[C@H]1c1ccccc1 | inactive
35 | CCCCCCCCCCCCCCCCO | inactive
36 | CCCCCCC(CCCCCCCCCCC(=O)OCC(COC(C)=O)OC(C)=O)OC(C)=O (stereo not given) | inactive
37 | CC1=C(C)S(=O)(=O)CCS1(=O)=O | inactive
38 | OCC(CO)n1cnc(-c2ccc(F)cc2)c1-c1ccnc(Oc2ccccc2)n1 | inactive
39 | C/C=C/C=C/C(=O)O | inactive
40 | O=C(N[C@@H](c1ccccc1)[C@@H]1CCCCN1)c1cccc(C(F)(F)F)c1Cl | inactive
41 | COC(=O)CCCC(=O)OC | inactive
42 | Cc1c(C)c2c(c(C)c1O)CCC(C)(COc1ccc(CC3SC(=O)NC3=O)cc1)O2 (stereo not given) | inactive
43 | CSc1ccc(Oc2ccc(S(N)(=O)=O)cc2CN(C)C)cc1C | inactive
44 | CC(COCC(C)OC(=O)c1ccccc1)OC(=O)c1ccccc1 (stereo not given) | inactive
45 | CC(C)COC(=O)CCCCC(=O)OCC(C)C | inactive
46 | Cc1ccc(C(C)(C)C)c(O)c1 | inactive
47 | CC(=O)O[C@]1(C(C)=O)CC[C@H]2[C@@H]3C=C(Cl)C4=CC(=O)[C@@H]5C[C@@H]5[C@]4(C)[C@H]3CC[C@@]21C | inactive
48 | Cc1cc(SC2=C(O)C[C@@](CCc3ccc(N)cc3)(C(C)C)OC2=O)c(C(C)(C)C)cc1CO | inactive
49 | CC(C)NCC(O)c1ccc(O)c(O)c1 (stereo not given) | inactive
50 | CCCCCCCCCC[N+](C)(C)[O-] | inactive
51 | CCc1nc(N)nc(N)c1-c1ccc(Cl)cc1 | inactive
52 | CS(=O)(=O)c1ccc([C@@H](C[C@H]2CCC(=O)C2)C(=O)Nc2cnccn2)cc1Cl | inactive
53 | O=C(NS(=O)(=O)/C=C/c1cccs1)c1ccc(F)cc1Br | inactive
54 | O=C(O)c1[nH]n(-c2ccc(S(=O)(=O)O)cc2)c(=O)c1N=Nc1ccc(S(=O)(=O)O)cc1 | inactive
55 | CC(C)c1cccc(C(C)C)c1 | inactive
56 | CN(C)C(=O)NC1(c2ccccc2)CCN(CC[C@@]2(c3ccc(F)c(F)c3)CN(C(=O)c3ccccc3)CCO2)CC1 | inactive
57 | CC1(C)C(=O)NC(=O)N1CO | inactive

Experiment: ATG_VDRE_CIS: Attagene CIS-FACTORIAL HepG2 Assay for human Vitamin D Receptor Element (VDRE) (AID 2282968)
Conditions: HepG2 VDRE cis-reporter transcription, actives raise or lower the signal
Procedure, shortened: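 Transfected HepG2 reporter cells, chemical treatment 24 h. RNA isolated, cDNA amplified with reporter-specific primers, products analysed by capillary electrophoresis. Endpoint fitted in both directions versus DMSO.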

Row | SMILES | outcome | AC50
58 | CCCC(=O)O | inactive | 
59 | CCCCCCCC(=O)OC | inactive | 
60 | CCN(CC)CCOc1ccc(C(=C(Cl)c2ccccc2)c2ccccc2)cc1 | inactive | 3.11 µM (active) and 6.33 µM (active) and 1.3 µM (active)
61 | O=[Si]=O | inactive | 
62 | Cc1cn([C@H]2C=C[C@@H](CO)O2)c(=O)[nH]c1=O | inactive | 
63 | COc1ccc(OC(F)(F)F)cc1CN[C@H]1CCCN[C@H]1c1ccccc1 |  | 4.99 µM (active)
64 | CCCCCCCCCCCCCCCCO | inactive | 
65 | CCCCCCC(CCCCCCCCCCC(=O)OCC(COC(C)=O)OC(C)=O)OC(C)=O (stereo not given) | inactive | 
66 | CC1=C(C)S(=O)(=O)CCS1(=O)=O | inactive | 
67 | OCC(CO)n1cnc(-c2ccc(F)cc2)c1-c1ccnc(Oc2ccccc2)n1 | inactive | 
68 | C/C=C/C=C/C(=O)O | inactive | 
69 | O=C(N[C@@H](c1ccccc1)[C@@H]1CCCCN1)c1cccc(C(F)(F)F)c1Cl |  | 20.4 µM (active)
70 | COC(=O)CCCC(=O)OC | inactive | 
71 | Cc1c(C)c2c(c(C)c1O)CCC(C)(COc1ccc(CC3SC(=O)NC3=O)cc1)O2 (stereo not given) |  | 13.9 µM (active)
72 | CSc1ccc(Oc2ccc(S(N)(=O)=O)cc2CN(C)C)cc1C |  | 29.8 µM (active)
73 | CC(COCC(C)OC(=O)c1ccccc1)OC(=O)c1ccccc1 (stereo not given) | inactive | 
74 | CC(C)COC(=O)CCCCC(=O)OCC(C)C | inactive | 
75 | Cc1ccc(C(C)(C)C)c(O)c1 |  | 151 µM (active)
76 | CC(=O)O[C@]1(C(C)=O)CC[C@H]2[C@@H]3C=C(Cl)C4=CC(=O)[C@@H]5C[C@@H]5[C@]4(C)[C@H]3CC[C@@]21C | inactive | 24.1 µM (active)
77 | Cc1cc(SC2=C(O)C[C@@](CCc3ccc(N)cc3)(C(C)C)OC2=O)c(C(C)(C)C)cc1CO |  | 5.63 µM (active)
78 | CC(C)NCC(O)c1ccc(O)c(O)c1 (stereo not given) | inactive | 
79 | CCCCCCCCCC[N+](C)(C)[O-] | inactive | 
80 | CCc1nc(N)nc(N)c1-c1ccc(Cl)cc1 |  | 100 µM (active)
81 | CS(=O)(=O)c1ccc([C@@H](C[C@H]2CCC(=O)C2)C(=O)Nc2cnccn2)cc1Cl | inactive | 
82 | O=C(NS(=O)(=O)/C=C/c1cccs1)c1ccc(F)cc1Br | inactive | 
83 | O=C(O)c1[nH]n(-c2ccc(S(=O)(=O)O)cc2)c(=O)c1N=Nc1ccc(S(=O)(=O)O)cc1 | inactive | 
84 | CC(C)c1cccc(C(C)C)c1 | inactive | 
85 | CN(C)C(=O)NC1(c2ccccc2)CCN(CC[C@@]2(c3ccc(F)c(F)c3)CN(C(=O)c3ccccc3)CCO2)CC1 |  | 4.16 µM (active)
86 | CC1(C)C(=O)NC(=O)N1CO | inactive | 
